Several values for one entry are separate records, joined by “and”; a condition that tells them apart may be missing. Equal entries are not always repeated. Records with an inconclusive call do not appear. Activity calls are given as the source filed them. Unless noted, calls follow the shape of the full dose curve.
Legend:
[1] = Validation screen for inhibitors of Lassa infection (AID 463096); also: % is scaled to controls: 0 for no effect and ±100 for the full control effect
[2] = Quantitative high throughput screen for delayed death inhibitors of the malarial parasite plastid, 96 hour incubation (AID 488745; active = well fitted curve in the direction sought with a large enough effect; an effect the other way counts as inactive or inconclusive; also: % is scaled to controls: 0 for no effect and ±100 for the full control effect; nearly all actives have a fitted effect of over 70% in size)
Procedure, shortened: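 Decreased firefly luciferase luminescence indicates inhibited growth of reporter-integrated P. falciparum after two generations (96 h, 37 C, 5% CO2). Infected erythrocytes at 0.1% parasitemia, 2% hematocrit, in Albumax-supplemented RPMI 1640.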

[3] = Quantitative high throughput screen for delayed death inhibitors of the malarial parasite plastid, 48 hour incubation (AID 488752; active = well fitted curve in the direction sought with a large enough effect; an effect the other way counts as inactive or inconclusive; also: % is scaled to controls: 0 for no effect and ±100 for the full control effect; nearly all actives have a fitted effect of over 65% in size)
Procedure, shortened: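 One-generation (48 h) growth assay: a decrease in luciferase signal from an integrated reporter in P. falciparum-infected red cells (0.1% parasitemia, 2% hematocrit) after compound exposure at 37 C indicates parasite inhibition.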

[4] = Inducers of the Endoplasmic Reticulum Stress Response (ERSR) in human glioma: Validation (AID 504836; active = well fitted curve in the direction sought with a large enough effect; an effect the other way counts as inactive or inconclusive; also: 0% is about no effect)
Procedure, shortened: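 Stably transfected U87-MG human glioma cells carrying a GRP78-based luminescent sensor were seeded at 1000 cells/well, pin-dosed with compounds and incubated 16 h. Luciferase reagent was then added, and end-point luminescence was read after 10 min at room temperature.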

[5] = target: Bile acid receptor (Homo sapiens) (UniProt Q96RI1); assay: qHTS assay for small molecule agonists of farnesoid X receptor signaling (AID 588527); details: HEK293T FXR-UAS-bla, beta-lactamase ratio, 16 h; activation: stronger effect = higher value;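 also: 0% = vehicle basal and 100% = reference agonist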
Bile acid receptor (Homo sapiens), sequence (Q96RI1 whole entry, looked up): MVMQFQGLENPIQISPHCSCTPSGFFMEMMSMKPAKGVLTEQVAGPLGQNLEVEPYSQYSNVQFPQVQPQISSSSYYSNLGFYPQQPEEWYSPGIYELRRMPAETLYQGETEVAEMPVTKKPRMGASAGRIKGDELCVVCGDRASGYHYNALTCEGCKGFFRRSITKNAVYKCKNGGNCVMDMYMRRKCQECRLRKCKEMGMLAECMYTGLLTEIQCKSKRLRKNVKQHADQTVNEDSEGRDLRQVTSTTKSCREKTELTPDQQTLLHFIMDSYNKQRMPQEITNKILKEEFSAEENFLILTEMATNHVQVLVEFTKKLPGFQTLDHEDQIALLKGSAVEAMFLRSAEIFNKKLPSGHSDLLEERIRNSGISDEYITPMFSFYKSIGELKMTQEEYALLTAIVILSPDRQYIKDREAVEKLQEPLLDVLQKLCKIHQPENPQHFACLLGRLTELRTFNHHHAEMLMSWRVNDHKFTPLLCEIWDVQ
Procedure, shortened: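 Quantitative HTS used FXR-UAS-bla HEK293T cells with 16 h compound incubation at 37 C. EC50 values came from concentration-response curves normalized to chenodeoxycholic acid.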

[6] = target: Peroxisome proliferator-activated receptor delta (Homo sapiens) (UniProt Q03181); assay: qHTS assay for small molecule agonists of peroxisome proliferator-activated receptor delta signaling (AID 588534);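 also: 0% = DMSO basal wells and 100% = positive control agonist at 10 µM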
Peroxisome proliferator-activated receptor delta (Homo sapiens), sequence (Q03181 whole entry, looked up): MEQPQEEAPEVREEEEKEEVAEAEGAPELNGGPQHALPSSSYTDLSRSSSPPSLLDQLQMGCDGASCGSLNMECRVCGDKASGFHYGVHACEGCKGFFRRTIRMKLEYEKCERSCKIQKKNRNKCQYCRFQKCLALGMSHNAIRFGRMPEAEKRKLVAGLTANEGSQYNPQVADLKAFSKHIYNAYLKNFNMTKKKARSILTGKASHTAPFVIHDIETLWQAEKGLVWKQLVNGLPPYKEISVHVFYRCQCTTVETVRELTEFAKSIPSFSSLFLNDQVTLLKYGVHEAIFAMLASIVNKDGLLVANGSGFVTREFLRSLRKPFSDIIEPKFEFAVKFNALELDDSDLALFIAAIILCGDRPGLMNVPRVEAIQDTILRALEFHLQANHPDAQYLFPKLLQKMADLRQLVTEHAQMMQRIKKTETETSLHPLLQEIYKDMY
Procedure, shortened: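 Agonist-mode beta-lactamase reporter readout (CCF4 dye, 2 h at RT) after 18 h at 37 °C exposure to a titration; Hill-equation fitting gave EC50 and maximal response.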

[7] = qHTS for Inhibitors of the Functional Ribonucleoprotein Complex (vRNP) of Lassa (LASV) Arenavirus: Viability assay - alamar blue signal for LASV Primary Screen (AID 1347083; calls by dose curve; tested in HEK293 reporter line; also: nearly all actives have a fitted effect of over 80% in size; also: potency is read from the fitted curve at half-maximal effect)
[8] = qHTS for Inhibitors of the Functional Ribonucleoprotein Complex (vRNP) of Lymphocytic Choriomeningitis Arenaviruses (LCMV): Viability assay - alamar blue signal for LCMV Primary Screen (AID 1347085; calls by dose curve; tested in HEK293 reporter line; also: nearly all actives have a fitted effect of over 80% in size; also: potency is read from the fitted curve at half-maximal effect)
[9] = Primary qHTS to identify inhibitors of SARS-CoV-2 cell entry (AID 1645846); details: activity change, negative = inhibition: at 57.1 µM (top of the series) unless noted; also: nearly all actives have a fitted effect of over 45% in size
Procedure, shortened: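 Inhibition of spike-mediated entry was scored in human ACE2-transfected Expi293F cells. Particles were MLV-pseudotyped with Wuhan-Hu-1 S carrying a 19-aa C-terminal deletion; signal was luciferase after two days, scaled between spike PP and fusion-protein-free PP.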

[10] = Primary qHTS for inhibitors of SARS-S pseudo-typed particle cell entry (AID 1479145); also: nearly all actives have a fitted effect of over 45% in size; as to activity change, negative = inhibition: % is scaled to controls: 0 for no effect and ±100 for the full control effect
[11] = Primary qHTS for Huh7 cytotoxicity: counterscreen for inhibitors of MERS-S pseudotyped particle cell entry (AID 1479147); details: outcome: dose series up to 57.1 µM unless noted
[12] = Primary qHTS for inhibitors of MERS-S pseudo-typed particle cell entry (AID 1479149); also: nearly all actives have a fitted effect of over 60% in size
[13] = Primary qHTS for Vero E6 cytotoxicity: counterscreen for inhibitors of SARS-S pseudo-typed particle cell entry (AID 1479150); details: outcome: dose series up to 57.1 µM unless noted
[14] = Confirmatory qHTS to identify inhibitors of SARS-CoV-2 cell entry (AID 1645844); also: potency is read from the fitted curve at half-maximal effect; nearly all actives have a fitted effect of over 45% in size
Procedure, shortened: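 Using stable human ACE2 Expi293F cells, compounds preincubated 1 hr before spike pseudoparticle infection; luciferase signal after 48 hr at 37C, 5% CO2, normalised to spike PP and no-fusion-protein PP wells.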

[15] = Cytotoxicity counterscreen for inhibitors of SARS-CoV-2 cell entry (AID 1645845); also: nearly all actives have a fitted effect of over 50% in size; also: potency is read from the fitted curve at half-maximal effect
Procedure, shortened: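 After a 15 min room-temperature ATPLite 1step step, luminescence reflected ATP remaining in HEK293-ACE2 cells exposed to compound for 1 h plus 48 h at 37 C, with percent activity set by cell and no-cell controls.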

[16] = VSVG counterscreen qHTS to identify inhibitors of SARS-CoV-2 cell entry (AID 1645847); also: potency is read from the fitted curve at half-maximal effect; nearly all actives have a fitted effect of over 65% in size
Procedure, shortened: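 Luminescence from a luciferase reporter, normalised to bald particle and VSV-G pseudotyped particle wells, is the read-out. Cells are HEK293 expressing human ACE2, exposed to compound 1 h before a 48 h particle infection at 37 °C.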

[17] = target: Alpha-galactosidase (Coffea arabica) (UniProt Q42656); assay: Counterscreen for Glucocerebrosidase Inhibitors: qHTS Assay for Coffee Bean alpha-Galactosidase at pH 4.5 (AID 957; active = well fitted curve in the direction sought with a large enough effect; an effect the other way counts as inactive or inconclusive;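 also: plate controls were enzyme alone for no effect and no enzyme for full effect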)
Alpha-galactosidase (Coffea arabica), sequence (Q42656 whole entry, looked up): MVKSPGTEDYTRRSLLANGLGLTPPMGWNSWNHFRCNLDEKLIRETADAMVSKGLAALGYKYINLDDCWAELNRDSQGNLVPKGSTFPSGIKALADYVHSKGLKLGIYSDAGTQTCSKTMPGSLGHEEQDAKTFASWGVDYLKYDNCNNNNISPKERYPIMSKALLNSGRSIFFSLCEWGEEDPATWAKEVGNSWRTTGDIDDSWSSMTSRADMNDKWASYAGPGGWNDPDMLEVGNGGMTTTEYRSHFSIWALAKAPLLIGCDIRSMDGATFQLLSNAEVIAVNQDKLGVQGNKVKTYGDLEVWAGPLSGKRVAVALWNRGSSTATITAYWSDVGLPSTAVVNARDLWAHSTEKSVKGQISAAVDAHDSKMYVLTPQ
Procedure, shortened: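 Fluorogenic qHTS at pH 4.5 (citrate buffer with Tween-20): 2 nM enzyme, 80 uM 4-MU-alpha-galactoside substrate, compound titrated 0.7 nM to 77 uM, 20 min room temperature. Glycine/NaOH stop; 4-MU read Ex 365/Em 440; Hill-equation AC50 against no-enzyme and enzyme controls.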

[18] = target: Alpha-galactosidase (Coffea arabica) (UniProt Q42656); assay: Counterscreen for Glucocerebrosidase Inhibitors: qHTS Assay for Coffee Bean alpha-Galactosidase at pH 5.9 (AID 998; active = well fitted curve in the direction sought with a large enough effect; an effect the other way counts as inactive or inconclusive;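 also: plate controls were uninhibited enzyme for no effect and no-enzyme basal signal for full effect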)
Procedure, shortened: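 In 50 mM citric acid pH 5.9 with 0.005% Tween-20, coffee bean enzyme hydrolyses 80 uM 4-MU alpha-D-galactopyranoside over 20 min at RT. Activity is normalized to controls; AC50 comes from Hill-modelled concentration-response data.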

[19] = qHTS for differential inhibitors of proliferation of Plasmodium falciparum line 3D7 (AID 1876; active = well fitted curve in the direction sought with a large enough effect; an effect the other way counts as inactive or inconclusive; also: potency is read from the fitted curve at half-maximal effect)
[20] = Nrf2 qHTS screen for inhibitors: Validation (AID 493153; active = well fitted inhibition curve with a large enough effect in the main read-out, with a control signal flat, not every such curve was filed as active;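 as to activity change, negative = inhibition: A549 cells with ARE-driven firefly luciferase reporter reporting Nrf2 activity; % of control where 0% means no effect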); details: Potency: luciferase luminescence; viability change: measured here: cytotoxicity max response
Procedure, shortened: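 Concentration-response on A549 ARE_Fluc reporter cells exposed 18-24 h at 37 C, 5% CO2. Cytotoxicity read first by CellTiter-Fluor fluorescence (Ex 405/Em 525), then Nrf2 inhibition by BugLite luminescence after 15 min.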

[21] = qHTS for Inhibitors of ATXN expression: Validation (AID 588378; active = well fitted curve in the direction sought with a large enough effect; an effect the other way counts as inactive or inconclusive; also: % is scaled to controls: 0 for no effect and ±100 for the full control effect; nearly all actives have a fitted effect of over 75% in size)
Procedure, shortened: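 Compounds were pinned onto attached HEK293 cells carrying an ATXN2-firefly luciferase construct and incubated 24 hrs at 37 degrees C. Each well then received a fluorescent viability reagent followed by luciferase substrate for end-point luminescence.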

[22] = qHTS assay for small molecule activators of the p53 signaling pathway (AID 651743; active = well fitted activation curve with a large enough effect in the signal ratio, not every such curve was filed as active; the % refers to the signal ratio; also: potency is read from the fitted curve at half-maximal effect); details: HCT-116 p53RE-bla, beta-lactamase FRET ratio, 16 h; activation: stronger effect = higher value
Procedure, shortened: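 Agonist-mode quantitative HTS in HCT-116 cells carrying a p53-response-element beta-lactamase reporter; 16 h compound treatment at 37 C, then FRET substrate loading for 2 h at room temperature and fluorescence read.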

[23] = qHTS assay to identify small molecules that stimulate interleukin-8 (IL-8) secretion (AID 651758; active = well fitted activation curve with a large enough effect in the signal ratio; the % refers to the signal ratio; also: potency is read from the fitted curve at half-maximal effect)
Procedure, shortened: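 Quantitative HTS in THP-1 monocytic cells at 2000 cells per well, with 16 hrs compound incubation at 37 C. IL-8 in the medium was then quantified by HTRF immunoassay, read after 1-3 hrs at room temperature.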

[24] = target: Nuclear receptor ROR-gamma (Homo sapiens) (UniProt P51449); assay: qHTS assay for small molecule antagonists of the retinoid-related orphan receptor gamma (ROR-gamma) signaling pathway (AID 651802; active = well fitted curve in the direction sought with a large enough effect; an effect the other way counts as inactive or inconclusive; also: potency is read from the fitted curve at half-maximal effect; nearly all actives have a fitted effect of over 60% in size)
Nuclear receptor ROR-gamma (Homo sapiens), sequence (P51449 whole entry, looked up): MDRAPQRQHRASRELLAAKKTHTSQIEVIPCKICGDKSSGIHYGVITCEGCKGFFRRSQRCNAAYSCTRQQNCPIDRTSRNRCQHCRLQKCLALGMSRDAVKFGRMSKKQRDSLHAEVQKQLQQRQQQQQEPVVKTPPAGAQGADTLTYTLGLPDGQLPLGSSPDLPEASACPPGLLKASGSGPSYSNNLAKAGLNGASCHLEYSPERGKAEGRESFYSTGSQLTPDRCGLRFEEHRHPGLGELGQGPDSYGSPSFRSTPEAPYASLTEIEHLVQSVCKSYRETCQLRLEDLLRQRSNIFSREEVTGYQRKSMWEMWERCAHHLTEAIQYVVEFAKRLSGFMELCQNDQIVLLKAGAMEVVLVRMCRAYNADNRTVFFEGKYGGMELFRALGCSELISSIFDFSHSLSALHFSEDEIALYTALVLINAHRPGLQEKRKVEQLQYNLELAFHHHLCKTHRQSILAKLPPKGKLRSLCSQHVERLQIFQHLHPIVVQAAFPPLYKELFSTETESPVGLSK
Procedure, shortened: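 Luminescence (One-Glo, 30 min RT) measured 16 h after compound addition and doxycycline induction at 37C. Reporter: RORE-luciferase under TET-inducible ROR-gamma in CHO cells.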

[25] = target: Arylsulfatase A (Homo sapiens) (UniProt P15289); assay: qHTS screen for enhancers of Arylsulfatase A (ASA1): LOPAC Validation Assay (AID 720538; active = well fitted curve in the direction sought with a large enough effect; an effect the other way counts as inactive or inconclusive; also: 0% is about no effect)
Arylsulfatase A (Homo sapiens), sequence (P15289 whole entry, looked up): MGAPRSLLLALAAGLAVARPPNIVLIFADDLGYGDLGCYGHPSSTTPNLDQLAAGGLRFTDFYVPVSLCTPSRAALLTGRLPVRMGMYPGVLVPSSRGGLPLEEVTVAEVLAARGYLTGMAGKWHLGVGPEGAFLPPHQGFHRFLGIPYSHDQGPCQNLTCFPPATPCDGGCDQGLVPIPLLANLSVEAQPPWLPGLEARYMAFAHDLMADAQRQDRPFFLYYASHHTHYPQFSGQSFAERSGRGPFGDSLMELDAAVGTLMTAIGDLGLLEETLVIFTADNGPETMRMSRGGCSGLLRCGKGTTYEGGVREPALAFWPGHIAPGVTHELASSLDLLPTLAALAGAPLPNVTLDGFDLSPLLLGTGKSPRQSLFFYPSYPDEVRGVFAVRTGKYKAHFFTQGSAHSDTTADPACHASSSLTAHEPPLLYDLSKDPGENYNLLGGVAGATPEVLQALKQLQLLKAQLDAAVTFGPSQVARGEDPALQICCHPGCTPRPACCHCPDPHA
Procedure, shortened: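 MLD patient fibroblasts (SV40, ASA-I179S), 1536-well; adhere 6 hrs; cpd 48h, 37 degree C, 5% CO2; pNCS 0.5mM final in lysis buffer, 14h RT; stop 1N NaOH final; fluor. Ex525/Em598.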

[26] = target: Nucleoprotein (Lymphocytic choriomeningitis virus (strain Armstrong)) (UniProt P09992); assay: qHTS for Inhibitors of the Functional Ribonucleoprotein Complex (vRNP) of Lymphocytic Choriomeningitis Arenaviruses (LCMV): LCMV Primary Screen - GLuc reporter signal (AID 1347086); also: nearly all actives have a fitted effect of over 70% in size; also: potency is read from the fitted curve at half-maximal effect; as to activity change, negative = inhibition: % is scaled to controls: 0 for no effect and ±100 for the full control effect
Nucleoprotein (Lymphocytic choriomeningitis virus (strain Armstrong)), sequence (P09992 whole entry, looked up): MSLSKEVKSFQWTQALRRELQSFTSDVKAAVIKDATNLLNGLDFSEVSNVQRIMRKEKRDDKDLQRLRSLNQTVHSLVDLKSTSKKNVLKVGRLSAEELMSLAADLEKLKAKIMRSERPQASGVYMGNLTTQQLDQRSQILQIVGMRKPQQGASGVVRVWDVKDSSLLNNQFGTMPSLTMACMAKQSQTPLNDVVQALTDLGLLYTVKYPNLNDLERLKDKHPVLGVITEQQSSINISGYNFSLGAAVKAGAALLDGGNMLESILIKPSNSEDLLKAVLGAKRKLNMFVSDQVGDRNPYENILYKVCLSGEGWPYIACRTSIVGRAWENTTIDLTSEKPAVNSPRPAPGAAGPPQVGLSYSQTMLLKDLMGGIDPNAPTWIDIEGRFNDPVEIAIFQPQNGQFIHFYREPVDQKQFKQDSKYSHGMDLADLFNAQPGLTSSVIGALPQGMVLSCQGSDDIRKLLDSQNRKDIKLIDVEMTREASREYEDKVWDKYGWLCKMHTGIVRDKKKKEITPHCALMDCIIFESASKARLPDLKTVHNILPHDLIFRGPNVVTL

CC(C)NCC(O)COc1cccc2ccccc12 (stereo unspecified)
inactive: Potency [1] | Potency [2] | Potency [3] | outcome [4] | activation [5] 0.153% and 4.79% | Potency [6] | Potency [7] | Potency [8]

CC(C=CC1=C(C)CCCC1(C)C)=CC=CC(C)=CC(=O)Nc1ccc(O)cc1
inactive: activation [5] 2.75% | Potency [6]
active: Potency [7] 44.4 µM | Potency [8] 44.4 µM

Cc1ncc(-c2ccnc(Nc3ccc(S(C)(=O)=O)cc3)n2)n1C(C)C
-96.5%: activity change, negative = inhibition [9]
active: Potency [7] 6.85 µM | Potency [8] 13.7 µM

CC[C@]1(O)C[C@H]2CN(CCC3=c4ccccc4=N[C]3[C@@](C(=O)OC)(c3cc4c(cc3OC)N(C)[C@H]3[C@@](O)(C(N)=O)[C@H](O)[C@]5(CC)C=CCN6CC[C@]43[C@@H]65)C2)C1
active: Potency [7] 0.0385 µM | Potency [8] 0.0109 µM | Potency [14] 0.0764 µM | Potency [16] 0.0304 µM
inactive: Potency [10] | outcome [11] | Potency [12] | outcome [13] | Potency [15]

NC(=O)c1ncn([C@@H]2O[C@H](CO)[C@@H](O)[C@H]2O)n1
7.17%: viability change [20]
active: Potency [19] 8.91 µM | Potency [22] 31.6 µM | Potency [23] 66.8 µM | Potency [24] 18.8 µM
inactive: outcome [17] | outcome [18] | Potency [1] | Potency [20] | outcome [4] | Potency [21] | Potency [6] | Potency [25] | Potency [7] | Potency [8] | Potency [10] | outcome [11] | Potency [12] | outcome [13] | Potency [15]
-11.7%: activity change, negative = inhibition [9]

CN[C@@H](C)C(=O)N[C@H]1CN(C(=O)CC(C)C)CC[C@H]2CC[C@@H](C(=O)NC(c3ccccc3)c3ccccc3)N2C1=O
1.03%: activity change, negative = inhibition [9]
inactive: Potency [15]
active: Potency [7] 3.43 µM | Potency [8] 12.2 µM

NC(N)=NC(N)=NCCc1ccccc1
inactive: Potency [6] | Potency [7] | Potency [8] | Potency [15]
-16.7%: activity change, negative = inhibition [9]

NC(=O)Nc1cc(-c2ccc(CN3CCOCC3)cc2)sc1C(N)=O
active: Potency [7] 7.69 µM
inactive: Potency [26] | Potency [15]
-10.1%: activity change, negative = inhibition [9]

CNC1CCC(N(Cc2cccc(-c3ccncc3)c2)C(=O)c2sc3ccccc3c2Cl)CC1 (stereo unspecified)
active: Potency [7] 30.6 µM | Potency [26] 10.9 µM | Potency [15] 31.6 µM

Reference: PubChem BioAssay (NCATS)
